Screens (PubChem)
AmpC detergent = blocks E. coli AmpC beta-lactamase in detergent assay | P00811 | AmpC hydrolysis of nitrocefin, absorbance 480 nm, 0.01% Triton | Potency, µM (series often up to 114 µM), without a hit: top-dose activity change, negative = inhibition, usual class: inhibitors | 0.041% of 370,000 active | AID 485294;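 also: 0% = no-compound wells and -100% = no-enzyme wells; nearly all actives have a fitted effect of over 25% in size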
Target sequence (P00811 whole entry, looked up): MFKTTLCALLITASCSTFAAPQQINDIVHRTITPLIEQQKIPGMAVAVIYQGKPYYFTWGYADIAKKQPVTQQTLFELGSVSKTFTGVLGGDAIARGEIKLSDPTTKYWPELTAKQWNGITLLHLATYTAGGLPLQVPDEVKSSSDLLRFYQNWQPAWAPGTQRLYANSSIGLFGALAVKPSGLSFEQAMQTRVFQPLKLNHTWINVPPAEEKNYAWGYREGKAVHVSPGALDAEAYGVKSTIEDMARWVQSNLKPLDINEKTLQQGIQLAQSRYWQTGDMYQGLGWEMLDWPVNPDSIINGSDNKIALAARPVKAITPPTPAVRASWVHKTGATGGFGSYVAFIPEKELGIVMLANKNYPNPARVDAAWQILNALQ
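20 mM phosphate pH 7.0 + 0.01% (detergent screen) or 0.0001% Triton X-100; 5.3 nM AmpC reagent; cpd preinc 15 min RT; nitrocefin (800 uM stock) to start; A480 q20 s × 4 min; Activity was normalised to no-enzyme and no-compound control wells.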
AmpC no deterg = AmpC beta-lactamase inhibition without detergent; AmpC nitrocefin hydrolysis, absorbance 480 nm, 0.0001% Triton; Potency, µM (top dose mostly 57.1 µM), for inactives: at the highest dose activity change, negative = inhibition, usual class: inhibitors; 0.52% of 330,000 active; AID 485341;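 also: plate controls were no compound for no effect and no enzyme for full effect; nearly all actives have a fitted effect of over 20% in size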
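20 mM phosphate pH 7.0 + 0.01% (detergent screen) or 0.0001% Triton X-100; 5.3 nM AmpC reagent; cpd preinc 15 min RT; nitrocefin (800 uM stock) to start; A480 q20 s × 4 min; Activity was normalised to no-enzyme and no-compound control wells.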
Pf growth 48h = P. falciparum growth inhibition at 48 hours (one generation); P. falciparum luciferase growth in erythrocytes, 48 h; Potency, µM (titrated, usually from 28.7 µM), inactives show at the highest dose activity change, negative = inhibition, usual class: inhibitors; 5.9% of 310,000 active; AID 504832; also: % is scaled to controls: 0 for no effect and ±100 for the full control effect
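Read-out is firefly luciferase luminescence from an integrated reporter in P. falciparum, so falling signal marks reduced parasite growth. Infected erythrocytes were at 2% hematocrit and 0.1% parasitemia (final) in Albumax-supplemented RPMI 1640.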
SARS PLpro yeast = blocks SARS-CoV papain-like protease in a yeast assay; S. cerevisiae expressing SARS-CoV PLpro, growth rescue; Potency, µM (top dose mostly 32.9 µM), inactives show top-dose activity, positive = growth rescue, hits mostly activators; 0.19% of 330,000 active; calls by dose curve; also: 0% is about no effect; nearly all actives have a fitted effect of over 55% in size
Pf growth 96h = P. falciparum growth inhibition at 96 hour, primary screen for plastid delayed-death inhibitors; P. falciparum luciferase reporter growth, 96 h; Potency, µM (doses to about 28.7 µM), for the others: at the highest dose activity change, negative = inhibition, actives largely listed as inhibitors; 6.9% of 320,000 active; also: % is scaled to controls: 0 for no effect and ±100 for the full control effect
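P. falciparum expressing integrated firefly luciferase grown in erythrocytes (2% hematocrit, 0.05% parasitemia final) with compounds for 96 hours at 37 C, 5% CO2. Growth inhibition read as loss of luminescence after adding luciferase detection reagent.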
Sm TGR block = inhibitors of Schistosoma mansoni thioredoxin glutathione reductase; Q962Y6; purified TGR, DTNB reduction, TNB absorbance 405 nm; Potency, µM (series often up to 114 µM), for inactives: at the top dose activity change, negative = inhibition, hits mostly inhibitors; 3% of 360,000 active; also: % is scaled to controls: 0 for no effect and ±100 for the full control effect; nearly all actives have a fitted effect of over 60% in size
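TGR 20 nM + NADPH 100 uM (dispensed conc.), cpd preinc 15 min RT; start with NADPH (500 uM addition) then DTNB (15 mM addition). Kinetic TNB absorbance, 405 nm filter. Four-parameter Hill fit across titration.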
* hit, by the source's call. In the library only some 12% were active in any assay of this set; here they are far more common. Unless noted, calls follow the shape of the dose curve; as a rule, active = well fitted curve in the direction sought with a large enough effect; inconclusive = small, poorly fitted or top-dose-only effect, or another doubt; inactive = no such curve, though single readings can be large; an effect the other way counts as inactive or inconclusive. Potency is read from the fitted curve at half-maximal effect.

For CCCCCCNC(=O)c1c(O)c2ccccc2[nH]c1=O the results were AmpC detergent inconclusive, AmpC no deterg -29.2%, Pf growth 48h 28.0%, SARS PLpro yeast -0.6%, Pf growth 96h inconclusive and Sm TGR block 0.0%.
CCOc1ccc(-n2cnnn2)cc1S(=O)(=O)NCc1ccccc1 was read as AmpC detergent inconclusive, AmpC no deterg -6.3%, Pf growth 48h 3.2%, SARS PLpro yeast 4.3%, Pf growth 96h 22.0% and Sm TGR block 3.0%.
For CCOC(=O)CNC(=O)CSc1nnc(C)c(=O)[nH]1 the results were AmpC detergent 0.6%, AmpC no deterg -25.7%, Pf growth 48h 5.9%, SARS PLpro yeast 6.9%, Pf growth 96h 21.8% and Sm TGR block -0.6%.
Cc1ccccc1OCC(O)Cn1c(NCc2ccco2)nc2c1c(=O)n(C)c(=O)n2C (centres undefined) was read as AmpC detergent -13.6%, AmpC no deterg 81.7%, Pf growth 48h 14.7µM*, SARS PLpro yeast -0.2%, Pf growth 96h inconclusive and Sm TGR block -5.6%.
O=C(NC1CCCCC1)c1ccc(Cn2cc(Br)cn2)o1 was read as AmpC detergent 4.1%, AmpC no deterg 6.5%, SARS PLpro yeast -2.6%, Pf growth 96h -3.1% and Sm TGR block 44.7µM*.
For NC(=O)c1cc(S(=O)(=O)Nc2ccc(OC(F)(F)F)cc2)cs1 the results were AmpC detergent -9.2%, AmpC no deterg -31.1%, Pf growth 48h 13.1µM*, SARS PLpro yeast -0.4%, Pf growth 96h inconclusive and Sm TGR block -0.2%.
For Cc1ccc(NC2CCCN(C(=O)CCC3=NNC(=O)CC3)C2)cc1C (centres undefined) the results were AmpC detergent 3.8%, AmpC no deterg 18.0%, Pf growth 48h 7.8%, SARS PLpro yeast 1.4%, Pf growth 96h 8.28µM* and Sm TGR block -1.2%.
Cc1ccc(S(=O)(=O)NCCCCCC(=O)Nc2cccc(C)c2)cc1 was read as AmpC detergent -8.0%, AmpC no deterg -17.3%, Pf growth 48h -10.2%, SARS PLpro yeast -4.0%, Pf growth 96h 11.7µM* and Sm TGR block 0.1%.
`CCn1cc(C(=O)N[C@@H](CCSC)C(=O)NCCO)c(=O)c2cc3c(cc21)OCO3` gave AmpC detergent -1.8%, AmpC no deterg 19.4%, Pf growth 48h 8.28µM*, SARS PLpro yeast 0.5%, Pf growth 96h 6.57µM* and Sm TGR block 9.4%.
CCOc1ccc2nc3cc(N)ccc3c(N)c2c1 was read as Pf growth 48h 0.757µM* and Pf growth 96h 0.849µM*.
For CCn1c(SCC(=O)N(C)C)nc2cc(S(=O)(=O)N3CCOCC3)ccc21 the results were AmpC detergent -17.1%, AmpC no deterg -3.9%, Pf growth 48h 25.4%, SARS PLpro yeast 1.7%, Pf growth 96h inconclusive and Sm TGR block 2.0%.
For COc1ccc(NC(=O)C2CCC(C(C)(C)C)CC2)cc1S(=O)(=O)N1CCOCC1 (centres undefined) the results were AmpC detergent 3.6%, AmpC no deterg 192.8%, Pf growth 48h inconclusive, SARS PLpro yeast 0.8%, Pf growth 96h 13.1µM* and Sm TGR block 39.8µM*.
Cc1cc(Nc2cccc(Cl)c2)nc2ccc(NC(=O)COc3ccc(Cl)cc3)cc12 was read as AmpC detergent 18.6% and Sm TGR block -0.9%.
Screening Cc1coc2cc3oc(=O)c(CCC(=O)N4CCC(C(=O)O)(c5ccccc5)CC4)c(C)c3cc12 returned AmpC detergent -11.8%, AmpC no deterg -14.4%, Pf growth 48h inconclusive, SARS PLpro yeast -2.2%, Pf growth 96h inconclusive and Sm TGR block -2.2%.
`Cc1ccc(N2C(=O)CSC2c2cccnc2)cc1F` (centres undefined) gave AmpC detergent 3.8%, AmpC no deterg -16.4%, Pf growth 48h 6.7%, SARS PLpro yeast 9.6%, Pf growth 96h 37.0% and Sm TGR block -6.3%.
`Cn1cc(Br)c(-c2cccc(NC(=O)CCCC(=O)O)c2)n1` gave AmpC detergent 2.8%, AmpC no deterg -8.0%, Pf growth 48h inconclusive, SARS PLpro yeast 0.0%, Pf growth 96h -23.4% and Sm TGR block 12.4%.
COc1ccc(CCC(=O)N/N=C\c2cccs2)cc1 was read as AmpC detergent 1.0%, AmpC no deterg -40.3%, Pf growth 48h 9.28µM*, SARS PLpro yeast -2.5%, Pf growth 96h 56.4% and Sm TGR block 1.5%.
`CCOC(=O)c1c(-c2ccccc2)oc2ccc(O)c(CN3CCOCC3)c12` gave AmpC detergent inconclusive, AmpC no deterg 183.7%, Pf growth 48h inconclusive, SARS PLpro yeast -2.9% and Sm TGR block 13.7%.
`Cc1cc(NCCC(C)C)n2nc(C)c(-c3ccccc3)c2n1` gave AmpC detergent 1.5%, AmpC no deterg 33.3%, Pf growth 48h 9.28µM*, SARS PLpro yeast -57.1% and Sm TGR block -1.5%.
`CCn1c(SCC(=O)NCc2ccco2)nnc1C(C)C` gave AmpC detergent 2.9%, AmpC no deterg 5.3%, Pf growth 48h 13.5%, SARS PLpro yeast 5.9%, Pf growth 96h inconclusive and Sm TGR block 0.0%.
Screening CCn1cc(CN2CCCC(C(=O)Nc3cccc(-c4cc5ccccc5[nH]4)c3)C2)cn1 (centres undefined) returned AmpC detergent -1.9%, AmpC no deterg 98.6%, Pf growth 48h 10.4µM*, SARS PLpro yeast inconclusive, Pf growth 96h 85.7% and Sm TGR block -6.5%.
C(=N\Nc1nc2ccccc2[nH]1)/c1cccc2nccnc12 was read as AmpC detergent -3.9%, AmpC no deterg -18.1%, Pf growth 48h inconclusive, SARS PLpro yeast 1.2%, Pf growth 96h inconclusive and Sm TGR block 5.4%.
COc1ccccc1NC(=O)CCN1CCN(CCC(=O)Nc2ccccc2OC)CC1 was read as AmpC detergent -7.5%, AmpC no deterg 7.0%, Pf growth 48h 22.9%, SARS PLpro yeast 1.7%, Pf growth 96h 0.0% and Sm TGR block -7.0%.
`CCc1ccc(NC(=O)CC2C(=O)N(c3cccc(C)c3)C(=O)N2CCC(C)C)cc1` (centres undefined) gave AmpC detergent -4.2% and Sm TGR block 6.8%.
`O=C(Nc1ccc(Oc2cccnc2)cc1)C1CCN(Cc2cc(Cl)ccc2O)CC1` gave AmpC detergent 2.0%, AmpC no deterg -13.3%, Pf growth 48h 1.31µM*, SARS PLpro yeast 15.9%, Pf growth 96h inconclusive and Sm TGR block -13.8%.
Screening COc1ccc(CNc2nc(NCc3ccc(OC)c(OC)c3)n(C(=O)c3cccs3)n2)cc1OC returned AmpC detergent -2.7%, AmpC no deterg 94.1%, Pf growth 48h inconclusive, SARS PLpro yeast -5.2%, Pf growth 96h 7.38µM* and Sm TGR block 6.9%.
